Measured values from PubChem BioAssay (Tox21).
Results filed as inconclusive are left out. Activity calls are given as the source filed them. Unless noted, the call rests on the fitted dose curve.

Columns and labels:
[1] = target: Peroxisome proliferator-activated receptor delta (Homo sapiens) (UniProt Q03181); assay: qHTS assay to identify small molecule agonists of the peroxisome proliferator-activated receptor delta (PPARd) signaling pathway (AID 743212);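 further: HEK293H cells with PPARd UAS beta-lactamase reporter GeneBLAzer system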
Procedure, shortened: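 Beta-lactamase reporter readout: a ratiometric FRET signal from the LiveBLAzer substrate after 2 h at room temperature. Compound exposure at 37 °C in PPARδ-bla HEK293H cells driven by an upstream activator sequence.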

[2] = qHTS assay to identify small molecule antagonists of the peroxisome proliferator-activated receptor delta (PPARd) signaling pathway - cell viability counter screen (AID 743213; active means well fitted curve in the direction sought with a large enough effect in the repeat runs; an effect the other way counts as inactive or inconclusive; further: nearly all actives have a fitted effect of over 50% in size)
Procedure, shortened: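 Same-well viability: cells pre-incubated 5 h, dosed with compound plus 300 nM L165041, kept 17 h at 37 C, FRET substrate 2 h RT, then CellTiter-Glo 30 min RT and luminescence.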

[3] = target: Peroxisome proliferator-activated receptor delta (Homo sapiens) (UniProt Q03181); assay: qHTS assay to identify small molecule antagonists of the peroxisome proliferator-activated receptor delta (PPARd) signaling pathway (AID 743215; active means well fitted inhibition curve with a large enough effect in the signal ratio in the repeat runs, not every such curve was filed as active; the % refers to the signal ratio;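 further: cells stimulated with agonist L165041 at 300 nM final during compound exposure; series mostly up to about 62 µM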)
Procedure, shortened: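 Here, a reporter line (HEK293H, beta-lactamase under a UAS) measures PPARd signaling. Compounds are tested against agonist L165041 at 300 nM final concentration over 17 h at 37 C, with fluorescence read after substrate.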

[4] = qHTS assay to identify small molecule agonists of the farnesoid-X-receptor (FXR) signaling pathway - cell viability counter screen (AID 743218; active means well fitted curve in the direction sought with a large enough effect in the repeat runs; an effect the other way counts as inactive or inconclusive; further: nearly all actives have a fitted effect of over 45% in size)
Procedure, shortened: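 Quantitative HTS counter screen measuring ATP-based viability via CellTiter-Glo luminescence in HEK 293T cells carrying a UAS-driven beta-lactamase reporter, after 16 h compound exposure at 37 C.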

[5] = qHTS assay to identify small molecule antagonists of the farnesoid-X-receptor (FXR) signaling pathway - cell viability counter screen (AID 743221; active means well fitted cell-killing curve with a large enough effect in the repeat runs, not every such curve was filed as active; further: nearly all actives have a fitted effect of over 50% in size)
Procedure, shortened: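 Here viability was scored by luminescence after CellTiter-Glo addition to wells already read for beta-lactamase. Prior treatment: compound plus CDCA (50 uM final), 16 h, 37 C, HEK 293T FXR-bla cells.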

[6] = target: Vitamin D3 receptor (Homo sapiens) (UniProt P11473); assay: qHTS assay to identify small molecule agonists of the vitamin D receptor (VDR) signaling pathway (AID 743222)
Procedure, shortened: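 Tox21 cell reporter format: VDR-bla line, 16 h compound exposure in 5% CO2 at 37C, then fluorescence intensity after 2 h with LiveBLAzer B/G FRET substrate.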

[7] = target: Vitamin D3 receptor (Homo sapiens) (UniProt P11473); assay: qHTS assay to identify small molecule antagonists of the vitamin D receptor (VDR) signaling pathway (AID 743223; active means well fitted inhibition curve with a large enough effect in the signal ratio in the repeat runs, not every such curve was filed as active; the % refers to the signal ratio)
Procedure, shortened: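 Inhibition of agonist-driven VDR signalling is scored in VDR-bla cells: 3 nM final 1alpha,25-dihydroxyvitamin D3 plus compound, 16 h at 37C, then beta-lactamase detection by FRET substrate fluorescence after 2 h.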

[8] = target: Bile acid receptor (Homo sapiens) (UniProt Q96RI1); assay: qHTS assay to identify small molecule antagonists of the farnesoid-X-receptor (FXR) signaling pathway (AID 743217; active means well fitted inhibition curve with a large enough effect in the signal ratio in the repeat runs, not every such curve was filed as active; the % refers to the signal ratio)
Procedure, shortened: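 Test compounds are pin-transferred onto FXR-bla HEK 293T cells, then chenodeoxycholic acid is added at 50 uM final. After 16 h at 37 °C, LiveBLAzer B/G substrate is applied for 2 h at room temperature and fluorescence read.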

[9] = target: Bile acid receptor (Homo sapiens) (UniProt Q96RI1); assay: qHTS assay to identify small molecule agonists of the farnesoid-X-receptor (FXR) signaling pathway (AID 743220; active means well fitted activation curve with a large enough effect in the signal ratio in the repeat runs, not every such curve was filed as active; the % refers to the signal ratio)
Procedure, shortened: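 FXR-UAS-bla HEK 293T cells carrying a UAS-driven beta-lactamase reporter were plated for 5 h at 37C/5% CO2, then exposed to DMSO-dissolved Tox21 10K compounds for 16 h at 37C. A LiveBLAzer B/G FRET substrate was loaded for 2 h at room temperature before fluorescence reading.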

Measured: Potency

Sequence of Bile acid receptor (Homo sapiens) (Q96RI1 whole entry, looked up): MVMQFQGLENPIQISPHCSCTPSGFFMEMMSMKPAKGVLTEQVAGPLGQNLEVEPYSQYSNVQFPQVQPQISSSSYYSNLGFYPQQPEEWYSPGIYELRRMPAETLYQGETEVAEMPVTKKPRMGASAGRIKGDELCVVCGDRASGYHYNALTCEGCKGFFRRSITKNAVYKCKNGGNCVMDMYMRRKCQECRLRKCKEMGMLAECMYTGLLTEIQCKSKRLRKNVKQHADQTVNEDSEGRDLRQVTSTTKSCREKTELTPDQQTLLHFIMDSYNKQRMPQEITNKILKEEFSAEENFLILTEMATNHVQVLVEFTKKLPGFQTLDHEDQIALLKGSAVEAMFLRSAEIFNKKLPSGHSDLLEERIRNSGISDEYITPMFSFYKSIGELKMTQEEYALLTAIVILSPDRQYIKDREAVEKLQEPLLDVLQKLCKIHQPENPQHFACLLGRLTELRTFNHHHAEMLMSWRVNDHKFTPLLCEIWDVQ
Sequence of Peroxisome proliferator-activated receptor delta (Homo sapiens) (Q03181 whole entry, looked up): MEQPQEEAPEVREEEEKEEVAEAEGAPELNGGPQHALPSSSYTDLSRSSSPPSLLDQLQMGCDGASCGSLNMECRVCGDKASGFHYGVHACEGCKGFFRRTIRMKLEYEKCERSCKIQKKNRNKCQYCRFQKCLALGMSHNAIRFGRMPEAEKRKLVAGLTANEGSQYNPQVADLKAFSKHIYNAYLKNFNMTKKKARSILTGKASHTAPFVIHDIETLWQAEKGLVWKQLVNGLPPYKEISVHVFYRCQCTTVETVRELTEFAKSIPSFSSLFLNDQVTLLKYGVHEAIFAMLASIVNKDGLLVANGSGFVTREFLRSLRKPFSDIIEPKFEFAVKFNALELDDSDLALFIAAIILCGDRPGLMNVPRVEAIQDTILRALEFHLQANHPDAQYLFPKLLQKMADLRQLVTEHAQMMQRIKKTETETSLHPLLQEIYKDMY
Sequence of Vitamin D3 receptor (Homo sapiens) (P11473 whole entry, looked up): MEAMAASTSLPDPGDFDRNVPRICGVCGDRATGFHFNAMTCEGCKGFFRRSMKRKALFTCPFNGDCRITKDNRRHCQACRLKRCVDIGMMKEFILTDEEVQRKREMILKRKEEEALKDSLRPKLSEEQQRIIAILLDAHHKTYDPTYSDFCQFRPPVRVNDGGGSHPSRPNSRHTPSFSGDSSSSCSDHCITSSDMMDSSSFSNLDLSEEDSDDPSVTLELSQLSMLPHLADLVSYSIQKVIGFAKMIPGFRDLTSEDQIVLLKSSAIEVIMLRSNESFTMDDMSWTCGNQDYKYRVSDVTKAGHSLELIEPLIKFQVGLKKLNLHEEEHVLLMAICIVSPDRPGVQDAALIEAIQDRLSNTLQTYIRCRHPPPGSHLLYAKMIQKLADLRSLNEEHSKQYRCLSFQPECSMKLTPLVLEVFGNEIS

ClC(Cl)c1ccccc1
not listed: [8] | [9]
inactive: all other assays above

N#Cc1ccccn1
inactive: [4] | [5]

c1ccc2c(c1)CCCC2
not listed: [1] | [2] | [3]
inactive: all other assays above

C=CC(=O)OCCCCCC(C)C
not listed: [2]
inactive: all other assays above

CC(=O)C1CCOC1=O (centres undefined)
not listed: [2]
inactive: all other assays above

CNC(=O)O/N=C(\SC)C(=O)N(C)C
not listed: [2] | [8] | [9]
inactive: all other assays above

CN(C)C(=O)C(c1ccccc1)c1ccccc1
inactive: [1] | [4] | [5] | [6]

CNC(=O)O/N=C/C(C)(C)S(C)=O (centres undefined)
not listed: [2]
inactive: all other assays above

O=C(O)CCCc1ccc(N(CCCl)CCCl)cc1
not listed: [2]
inactive: all other assays above

CC(=O)/C=C/c1ccccc1
not listed: [8] | [9]
inactive: all other assays above

O=C/C=C/c1ccccc1
not listed: [2] | [8] | [9]
inactive: all other assays above

O=[N+]([O-])c1cc([As](=O)(O)O)ccc1O
not listed: [2] | [8] | [9]
inactive: all other assays above

FC(F)(F)c1ccc(Cl)cc1
not listed: [2]
inactive: all other assays above

Cl/C=C/Cl
not listed: [2] | [8] | [9]
inactive: all other assays above

Sc1ccccc1
not listed: [2] | [8] | [9]
inactive: all other assays above

CCCCC(CC)C(=O)Cl (centres undefined)
not listed: [2] | [6] | [7]
inactive: all other assays above

O=C(O)C(Br)Br
not listed: [1] | [2] | [3]
inactive: all other assays above

CNCC(O)c1ccc(O)cc1 (centres undefined)
not listed: [3]
inactive: all other assays above

COC(C)(C)CCCC(C)C/C=C/C(C)=C/C(=O)OC(C)C (centres undefined)
inactive: [4] | [5]

CN1C(=O)CCS(=O)(=O)C1c1ccc(Cl)cc1 (centres undefined)
not listed: [2] | [8] | [9]
inactive: all other assays above

CC[N+](=O)[O-]
not listed: [8] | [9]
inactive: all other assays above

C=C(C)C(=O)OCC(CC)CCCC (centres undefined)
inactive: [2] | [4] | [5] | [6] | [7]

CC(C)(C)C(=O)CCl
not listed: [2] | [8] | [9]
inactive: all other assays above

Nc1ncc([N+](=O)[O-])s1
not listed: [2]
inactive: all other assays above

C/C=C/c1ccc2c(c1)OCO2
inactive: [2] | [4] | [5] | [6] | [7]

C[C@]12CC[C@H](O)CC1=CC[C@@H]1[C@@H]2CC[C@]2(C)C(=O)CC[C@@H]12
inactive: [1] | [2] | [4] | [5]
